These results are taken from PubChem BioAssay.

The nature of test [1]: yeast TOR pathway RPL19A-GFP modulators, primary screen, cell-based, S. cerevisiae, multiplex flow cytometry (AID 1862; in the data active = percent of DMSO control GFP below about 86%;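 note: lower values mimic rapamycin by blocking the RPL19A rise seen in DMSO cells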). The conditions noted are these: S. cerevisiae RPL19A-GFP strain, flow cytometry fluorescence, 3 h; at 10 µM; stronger effect = lower value. A general note: Flow cytometry measures light scatter and fluorescence of single cells or particles in a stream.
Test [2] in a line: modulators of MEP2-GFP levels in yeast, primary screen, S. cerevisiae, multiplex flow cytometry (AID 1867;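 active = GFP response, as percent of the DMSO control, above the screen-wide mean plus 3 SD, about 139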;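 note: median GFP channel fluorescence of barcode-gated MEP2-GFP cells measured by flow cytometry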). The note with it: S. cerevisiae MEP2-GFP strain, 3 h, at 10 µM, stronger effect = higher value, 100% means same as DMSO wells.
A short description of test [3]: modulators of CIT2-GFP expression in yeast, primary screen, S. cerevisiae, GFP fusion, multiplex flow cytometry (AID 1870;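 active = percent response above a set limit, the screen-wide mean plus 3 SD, cut at about 130% in these data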;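 note: barcoded CIT2-GFP strain pooled with four other GFP strains with rapamycin as positive control; median GFP fluorescence per well over plate mean of DMSO wells so 100% = DMSO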). The note with it: 3 h, at 10 µM, stronger effect = higher value.
A short description of test [4]: modulators of LAP4-GFP expression in yeast, primary screen, S. cerevisiae, multiplex flow cytometry (AID 1873). The conditions noted are these: 3 h, at 10 µM, stronger effect = higher value.
Test [5] can be described thus: modulators of AGP1-GFP expression in yeast TOR pathway, primary screen, cell-based, multiplex flow cytometry, S. cerevisiae (AID 1887;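 active = GFP signal above the screen-wide mean plus 3 SD, that is over about 124.5% of the solvent control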;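 note: AGP1-GFP fusion strain of S. cerevisiae within a five-strain barcoded multiplex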). The conditions noted are these: 3 h, at 10 µM, stronger effect = higher value.
A short description of test [6]: inhibitors of CD8+ T cell-vesicle binding, pilot screen, LFA-1/ICAM-1 modulator project, MLPCN validation set, flow cytometry (AID 2523;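 active = response below a set limit, under 55% cells CD8-positive and vesicle-bound, and CD8 cells' 90th-percentile brightness under 279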;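 for vesicle binding response: mean PE anti-B7-1 fluorescence of CD8+ cells relative to row control; 100% = QL9-loaded vesicles with DMSO vehicle in the same plate row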). The conditions noted are these: 2C mouse CD8+ T cells, at 7 µM, stronger effect = lower value; double positive events: measured here: CD8+/vesicle+ event percentage.
Test [7] deals with Integrin beta-1 (Homo sapiens) + Integrin alpha-4 (Homo sapiens) (UniProt P13612+P05556). The test can be described thus: inhibition of HUTS-21 binding to VLA-4, pilot screen, VLA-4 allosteric modulator project, U937 cells, HUTS-21 mAb, flow cytometry, validation set (AID 2674;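 active = inhibition above 50%, about 3 SD of the validation set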;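 note: antibody binding induced by the VLA-4 ligand LDV present at three times its Kd; 0% = LDV ligand with antibody and no compound and 100% = antibody without LDV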). The conditions noted are these: HUTS-21 LIBS mAb binding, at 6.7 µM, stronger effect = higher value, binding induced by LDV ligand.

In test [8] the target is Beta-adrenergic receptor kinase 1 (Homo sapiens) (UniProt P25098). As to the kind of experiment: GRK2 binders displacing RNA aptamer, biochemical, validation, human GRK2, bead flow cytometry (AID 488806;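 active = aptamer binding inhibition above 30%, about 3 SD of noise from non-fluorescent compounds; inactive = inhibition at or below 30%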). The conditions noted are these: bead-bound GRK2, FAM-aptamer displacement, at 10 µM, stronger effect = higher value.
In test [9] the target is Beta-2 adrenergic receptor (Homo sapiens) (UniProt P07550). The test can be described thus: beta2AR agonists driving receptor internalization, pilot screen, cell-based, FAP fluorogen, flow cytometry, validation set (AID 504459;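 active = percent response above 42, roughly 3 SD of non-fluorescent test compounds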;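 note: agonist-driven loss of surface beta2AR via internalization measured by FAP dye flow cytometry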). The note with it: Am2.2-beta2AR cells, FAP surface receptor flow cytometry; at 10 µM; stronger effect = higher value.
Test [10] concerns the target AP-2 complex subunit beta (Homo sapiens) (UniProt P63010). As to the kind of experiment: inhibitors of arrestin peptide binding to AP2, pilot screen, biochemical, validation set, GST-AP2 beads, flow cytometry (AID 504541;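 active = inhibition above 54%, about 3 SD of non-fluorescent compounds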;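 note: AP2 carries R879A mutation and is captured from E. coli lysate; bead-bound FITC arrestin peptide fluorescence measuring arrestin peptide binding to AP2; 0% = DMSO wells and 100% = excess unlabeled arrestin peptide control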). The conditions noted are these: FITC arrestin peptide, at 10 µM, stronger effect = higher value, AP2 beta2 appendage fragment, R879A mutant.
Test [11] in a line: yeast V-ATPase proton transport modulators, S. cerevisiae, pHLuorin, HTS validation (AID 504600; in the data active = response above about 15%;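 note: plate controls were DMSO for no effect and reference compound for full effect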). The note with it: S. cerevisiae pHLuorin cytosolic pH, at 10 µM, stronger effect = higher value.
In test [12] the test system is anti-desmoglein-3 scFv antibody binding to human DSG3. The test can be described thus: inhibitors of anti-DSG3 scFv binding to DSG3, pilot screen, biochemical, validation compound set, bead-based, flow cytometry (AID 588368;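 active = binding below the plate cutoff, the plate median minus 3 SD, with a reading above zero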;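 note: signal is the median channel fluorescence of bead-bound GFP antibody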). The note with it: Protein G beads, DSG3-Fc, scFv-GFP binding, at 10 µM, stronger effect = lower value.
Test [13] is described as follows: inhibitors of fungal efflux pumps CDR1, CDR2, MDR1, pilot screen, validation compound set, multiplex, phenotypic (AID 588506;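 active = efflux inhibition above 0.42, the validation set average plus 4 SD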;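 note: Nile Red retained in cells so higher fluorescence means more efflux inhibition; 0 = negative control wells and 1 = enniatin B 25 µM full block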). The note with it: S. cerevisiae pump-expressing triplex, Nile Red efflux flow cytometry; at 10 µM; stronger effect = higher value; the pumps come from Candida albicans.
Test [14] addresses ATP-binding cassette sub-family B member 6 (Homo sapiens) (UniProt Q9NP58). The test can be described thus: ABCB6 transporter inhibitors, pilot screen, K562-ABCB6 cells, flow cytometry, validation set (AID 588550;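 active = inhibition above the screen-wide mean plus 3 SD, about 51%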;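 note: 0% = DMSO wells and 100% = benzethonium chloride 70 µM positive control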). The note with it: K562-ABCB6 porphyrin accumulation, 1 h, at 10 µM, stronger effect = higher value.
Test [15] in a line: promoters of myeloid differentiation in arrested cells, primary screen, cell-based, GFP/MAC1 double positive, flow cytometry, validation set (AID 588685;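 active = differentiation response of at least 50%, scaled between solvent and reference control, from cells with both markers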;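 note: compound exposure lasts four days before antibody staining and flow analysis; 0% = DMSO wells and 100% = 5 µM fulvestrant positive control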). The note with it: ER-HoxA9 marrow cells, stronger effect = higher value, normalized: vehicle 0, fulvestrant 100.
Test [16] can be described thus: superoxide lowering in aged yeast cells, pilot screen, validation compound set (AID 2706;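 active = superoxide response below 65% of plate, a cut near 3 SD across the whole screen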;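 note: yeast exposed to compound for one week at 30 degrees C before staining; 100% = mean of all compound wells on the same plate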). The note with it: S. cerevisiae aging, superoxide DHE fluorescence; at 10 µM, stronger effect = lower value.

Structures are written as SMILES. Results filed as inconclusive are left out. Calls of active or inactive are those of the source.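 Rule for the calls, unless noted: active = GFP signal, as percent of the solvent control, above the screen mean plus 3 SD, about 149; inconclusive = no reading because the compound's own fluorescence upset strain identification; inactive = the rest.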

Chain of Integrin beta-1 (Homo sapiens) + Integrin alpha-4 (Homo sapiens) (P05556 whole entry, looked up): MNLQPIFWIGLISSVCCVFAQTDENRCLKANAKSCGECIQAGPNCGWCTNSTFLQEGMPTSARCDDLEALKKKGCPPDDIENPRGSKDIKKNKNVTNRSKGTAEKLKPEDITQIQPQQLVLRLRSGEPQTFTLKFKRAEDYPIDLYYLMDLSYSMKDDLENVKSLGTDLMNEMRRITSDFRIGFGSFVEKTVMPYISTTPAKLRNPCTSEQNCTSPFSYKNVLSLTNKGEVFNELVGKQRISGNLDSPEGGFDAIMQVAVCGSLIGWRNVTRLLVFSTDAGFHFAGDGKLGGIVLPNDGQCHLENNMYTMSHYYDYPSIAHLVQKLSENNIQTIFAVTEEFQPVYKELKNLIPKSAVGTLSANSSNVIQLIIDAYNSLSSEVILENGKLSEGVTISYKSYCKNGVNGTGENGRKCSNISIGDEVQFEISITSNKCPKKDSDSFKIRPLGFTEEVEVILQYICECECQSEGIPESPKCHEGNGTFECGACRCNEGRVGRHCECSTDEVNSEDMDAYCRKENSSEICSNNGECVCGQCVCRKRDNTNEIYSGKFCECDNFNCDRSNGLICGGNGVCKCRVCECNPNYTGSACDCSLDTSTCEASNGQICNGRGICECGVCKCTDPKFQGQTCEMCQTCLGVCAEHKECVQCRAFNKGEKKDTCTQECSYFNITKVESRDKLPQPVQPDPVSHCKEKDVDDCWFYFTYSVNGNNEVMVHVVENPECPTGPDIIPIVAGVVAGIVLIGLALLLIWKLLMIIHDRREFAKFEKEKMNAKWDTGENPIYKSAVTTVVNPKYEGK
Chain of Integrin beta-1 (Homo sapiens) + Integrin alpha-4 (Homo sapiens) (P13612 whole entry, looked up): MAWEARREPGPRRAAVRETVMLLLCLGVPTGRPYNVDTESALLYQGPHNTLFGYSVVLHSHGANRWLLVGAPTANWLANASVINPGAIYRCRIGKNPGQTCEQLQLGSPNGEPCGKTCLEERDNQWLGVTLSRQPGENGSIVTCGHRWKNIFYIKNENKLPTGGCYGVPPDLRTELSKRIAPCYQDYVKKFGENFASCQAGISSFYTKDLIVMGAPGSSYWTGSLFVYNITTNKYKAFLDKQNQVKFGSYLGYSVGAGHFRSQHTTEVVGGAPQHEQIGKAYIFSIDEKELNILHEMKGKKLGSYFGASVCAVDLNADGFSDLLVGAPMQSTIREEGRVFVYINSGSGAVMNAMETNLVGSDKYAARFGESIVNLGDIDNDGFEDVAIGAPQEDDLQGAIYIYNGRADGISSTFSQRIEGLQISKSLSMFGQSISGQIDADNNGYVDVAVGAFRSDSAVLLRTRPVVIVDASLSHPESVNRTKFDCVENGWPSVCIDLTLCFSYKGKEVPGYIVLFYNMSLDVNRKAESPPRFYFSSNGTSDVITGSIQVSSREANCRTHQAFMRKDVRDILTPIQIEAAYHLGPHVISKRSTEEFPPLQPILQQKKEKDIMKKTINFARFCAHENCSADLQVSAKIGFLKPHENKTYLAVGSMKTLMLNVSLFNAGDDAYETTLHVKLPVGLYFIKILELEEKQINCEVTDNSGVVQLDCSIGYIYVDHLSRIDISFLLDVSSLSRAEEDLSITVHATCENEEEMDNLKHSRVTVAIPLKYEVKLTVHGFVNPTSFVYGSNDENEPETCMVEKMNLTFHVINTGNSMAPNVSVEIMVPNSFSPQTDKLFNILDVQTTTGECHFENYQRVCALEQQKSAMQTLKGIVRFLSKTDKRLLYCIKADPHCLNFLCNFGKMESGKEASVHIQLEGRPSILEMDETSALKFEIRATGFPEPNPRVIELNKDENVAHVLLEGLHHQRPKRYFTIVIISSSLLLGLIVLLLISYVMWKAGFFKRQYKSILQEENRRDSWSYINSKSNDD
Chain of Beta-adrenergic receptor kinase 1 (Homo sapiens) (P25098 whole entry, looked up): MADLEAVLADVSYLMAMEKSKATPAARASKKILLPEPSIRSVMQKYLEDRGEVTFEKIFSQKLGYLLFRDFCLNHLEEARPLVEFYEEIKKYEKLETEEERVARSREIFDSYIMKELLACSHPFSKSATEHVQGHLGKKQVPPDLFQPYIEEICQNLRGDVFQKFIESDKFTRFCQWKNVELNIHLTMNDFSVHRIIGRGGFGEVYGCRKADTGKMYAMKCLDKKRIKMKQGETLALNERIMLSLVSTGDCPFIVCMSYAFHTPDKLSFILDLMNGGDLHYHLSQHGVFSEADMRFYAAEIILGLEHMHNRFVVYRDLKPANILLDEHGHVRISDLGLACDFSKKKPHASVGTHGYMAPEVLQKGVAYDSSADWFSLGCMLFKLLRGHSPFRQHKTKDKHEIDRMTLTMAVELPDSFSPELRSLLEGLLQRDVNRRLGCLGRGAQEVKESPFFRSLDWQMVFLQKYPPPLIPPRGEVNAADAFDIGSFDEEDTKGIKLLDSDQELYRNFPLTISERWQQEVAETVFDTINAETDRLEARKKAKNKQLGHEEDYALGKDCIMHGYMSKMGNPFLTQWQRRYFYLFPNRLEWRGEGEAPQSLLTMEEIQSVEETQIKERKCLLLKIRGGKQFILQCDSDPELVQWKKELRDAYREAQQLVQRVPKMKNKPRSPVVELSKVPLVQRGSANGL
Chain of ATP-binding cassette sub-family B member 6 (Homo sapiens) (Q9NP58 whole entry, looked up): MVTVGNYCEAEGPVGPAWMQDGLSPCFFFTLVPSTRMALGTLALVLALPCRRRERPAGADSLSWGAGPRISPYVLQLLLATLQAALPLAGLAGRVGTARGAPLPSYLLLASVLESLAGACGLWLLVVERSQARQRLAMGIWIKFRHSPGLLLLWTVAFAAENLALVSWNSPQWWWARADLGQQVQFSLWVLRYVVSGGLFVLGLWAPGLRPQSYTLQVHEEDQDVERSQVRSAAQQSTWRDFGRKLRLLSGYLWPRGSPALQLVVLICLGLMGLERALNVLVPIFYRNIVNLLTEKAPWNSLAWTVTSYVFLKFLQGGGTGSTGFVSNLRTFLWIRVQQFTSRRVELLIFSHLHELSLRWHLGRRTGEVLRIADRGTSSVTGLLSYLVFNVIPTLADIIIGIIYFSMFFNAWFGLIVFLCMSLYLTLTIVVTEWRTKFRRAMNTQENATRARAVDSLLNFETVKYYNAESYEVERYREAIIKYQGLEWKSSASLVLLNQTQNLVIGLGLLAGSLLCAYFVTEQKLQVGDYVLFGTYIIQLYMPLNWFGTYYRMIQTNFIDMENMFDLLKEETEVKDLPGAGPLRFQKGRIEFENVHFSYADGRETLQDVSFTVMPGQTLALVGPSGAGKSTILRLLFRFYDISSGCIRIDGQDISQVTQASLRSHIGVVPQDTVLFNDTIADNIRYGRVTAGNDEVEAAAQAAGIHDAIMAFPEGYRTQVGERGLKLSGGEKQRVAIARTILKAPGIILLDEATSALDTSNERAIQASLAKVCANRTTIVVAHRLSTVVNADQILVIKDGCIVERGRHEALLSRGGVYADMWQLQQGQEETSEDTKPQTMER
Chain of AP-2 complex subunit beta (Homo sapiens) (P63010 whole entry, looked up, the tested form may be a part, one chain of several): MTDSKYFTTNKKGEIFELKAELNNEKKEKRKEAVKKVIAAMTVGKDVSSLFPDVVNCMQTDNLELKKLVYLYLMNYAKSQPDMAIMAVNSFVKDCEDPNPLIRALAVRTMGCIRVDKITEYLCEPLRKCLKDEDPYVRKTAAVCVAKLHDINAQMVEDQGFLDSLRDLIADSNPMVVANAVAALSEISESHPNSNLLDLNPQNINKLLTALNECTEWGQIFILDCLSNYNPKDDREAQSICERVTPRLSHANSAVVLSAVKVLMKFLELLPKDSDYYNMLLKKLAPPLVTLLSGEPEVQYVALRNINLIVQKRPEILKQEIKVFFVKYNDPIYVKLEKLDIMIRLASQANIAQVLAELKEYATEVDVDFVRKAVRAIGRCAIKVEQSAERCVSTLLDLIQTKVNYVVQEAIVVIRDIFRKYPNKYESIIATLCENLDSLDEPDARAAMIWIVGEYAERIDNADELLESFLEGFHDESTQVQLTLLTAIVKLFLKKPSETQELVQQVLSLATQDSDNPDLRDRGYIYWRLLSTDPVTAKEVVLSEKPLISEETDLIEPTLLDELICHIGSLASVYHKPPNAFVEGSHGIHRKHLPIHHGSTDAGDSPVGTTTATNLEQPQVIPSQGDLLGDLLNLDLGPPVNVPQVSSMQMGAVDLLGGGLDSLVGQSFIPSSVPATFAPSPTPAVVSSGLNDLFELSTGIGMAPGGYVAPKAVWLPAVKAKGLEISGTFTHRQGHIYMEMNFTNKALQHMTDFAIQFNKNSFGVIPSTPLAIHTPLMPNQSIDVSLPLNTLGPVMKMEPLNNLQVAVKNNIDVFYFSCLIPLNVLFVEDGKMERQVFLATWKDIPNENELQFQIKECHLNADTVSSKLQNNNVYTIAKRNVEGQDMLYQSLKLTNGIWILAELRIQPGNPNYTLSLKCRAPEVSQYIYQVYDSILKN
Chain of Beta-2 adrenergic receptor (Homo sapiens) (P07550 whole entry, looked up): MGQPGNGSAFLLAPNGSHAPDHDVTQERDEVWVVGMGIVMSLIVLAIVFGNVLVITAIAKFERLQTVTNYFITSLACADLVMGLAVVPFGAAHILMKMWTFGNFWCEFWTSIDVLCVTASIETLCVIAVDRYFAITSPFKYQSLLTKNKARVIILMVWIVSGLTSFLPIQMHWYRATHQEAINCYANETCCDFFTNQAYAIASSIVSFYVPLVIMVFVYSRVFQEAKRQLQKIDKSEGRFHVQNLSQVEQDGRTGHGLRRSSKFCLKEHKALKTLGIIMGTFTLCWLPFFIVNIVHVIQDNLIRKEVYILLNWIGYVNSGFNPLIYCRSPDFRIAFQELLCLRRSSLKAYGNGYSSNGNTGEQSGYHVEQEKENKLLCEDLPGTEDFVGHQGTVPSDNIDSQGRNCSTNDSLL

Regarding `CC/C(=C1/C(=O)CC(C)(C)C(C(=O)OC)C1=O)N1CCCC1` (stereo not drawn), the percent of DMSO control GFP in test [1] was 103% (inactive). Also, the GFP response vs DMSO in test [2] is 96.2% (inactive); in test [4], 83.5% (inactive). In addition, in [3], the percent response of DMSO control is 83.8% (inactive). For the same molecule, the GFP response, % of DMSO in [5] is 88.9% (inactive). The same molecule showed a double positive events in test [6] of 63%. Further, the vesicle binding response in test [6] is 174% (inactive). The inhibition in [7] is 6.81% (inactive); in test [10], -0.06% (inactive); in [14], 11% (inactive). The aptamer binding inhibition in test [8] was 3% (inactive). The response is -0.83% (inactive) in [9] and 3.5% (inactive) in [11]. Besides, the binding (% of control) in test [12] is 96.6% (inactive). In [13], the efflux inhibition (fraction of control) is 0.99 (active). Also, the differentiation response in test [15] is 34.5% (inactive).
`O=C(Nc1ccc(Oc2c(F)c(F)c(F)c(F)c2F)cc1)OC1CCN2Cc3ccccc3N=C12` (stereo not drawn): the percent of DMSO control GFP in [1] was 107% (inactive). Moreover, the GFP response vs DMSO in [2] is 105% (inactive); in test [4], 98.4% (inactive). In test [3], the percent response of DMSO control is 97.9% (inactive). The GFP response, % of DMSO in test [5] is 96.4% (inactive). Further, the double positive events in test [6] was 53.8%. Further, in test [6], the vesicle binding response is 123% (inactive). Also, the inhibition was -184% (inactive) in [7] and 1% (inactive) in [14]. The superoxide response (% of plate) in [16] is 85.7% (inactive). Besides, the aptamer binding inhibition in test [8] is 0% (inactive). In addition, in test [11], the response is -2.8% (inactive). Besides, the binding (% of control) in test [12] is 98.8% (inactive). Also, the efflux inhibition (fraction of control) in test [13] was 1.47 (active). For the same molecule, the differentiation response in test [15] is 70.8% (active).
In the case of `CC(C)(C)NCC(O)c1cc(O)cc(O)c1` (stereo not drawn), the percent of DMSO control GFP in test [1] is 97.8% (inactive). Moreover, the GFP response vs DMSO in [2] was 102% (inactive); in test [4], 106% (inactive). Further, the percent response of DMSO control in [3] was 95.1% (inactive). Further, in [5], the GFP response, % of DMSO is 119% (inactive). For the same molecule, the double positive events in [6] worked out at 61.6%. For the same molecule, the vesicle binding response in test [6] is 190% (inactive). Besides, the inhibition in test [7] is -15.6% (inactive); in [10], -13.2% (inactive); in [14] it was 6% (inactive). For the same molecule, the superoxide response (% of plate) in [16] is 113% (inactive). In addition, the response in [11] was -6.14% (inactive). The binding (% of control) in test [12] was 100% (inactive). In test [13], the efflux inhibition (fraction of control) is -0.04 (inactive). Moreover, the differentiation response in test [15] was -4.99% (inactive).
Consider `Cn1cnc2c1c(=O)n(CC(O)CO)c(=O)n2C` (stereo not drawn), for which, in test [1], the percent of DMSO control GFP was 102% (inactive). Further, the GFP response vs DMSO in test [2] was 96.2% (inactive); in [4], 98.6% (inactive). Also, the percent response of DMSO control in test [3] is 98.9% (inactive). In addition, the GFP response, % of DMSO in [5] was 96.7% (inactive). In test [6], the double positive events was determined as 62.7%. Moreover, the vesicle binding response in test [6] is 59.9% (inactive). For the same molecule, the results for the inhibition in test [7], in test [10] and in [14] were 11% (inactive), -6.49% (inactive) and 9% (inactive), respectively. In [8], the aptamer binding inhibition was -1% (inactive). The response in test [9] is -2.93% (inactive); in test [11], -0.43% (inactive). For the same molecule, in test [12], the binding (% of control) was 102% (inactive). Further, in test [13], the efflux inhibition (fraction of control) is -0.04 (inactive). The differentiation response in test [15] was 43.2% (inactive).
Consider `Cn1c(=O)c2c(ncn2CC(O)CO)n(C)c1=O` (stereo not drawn), for which the percent of DMSO control GFP in test [1] is 100% (inactive). For the same molecule, the GFP response vs DMSO was 99.9% (inactive) in test [2] and 104% (inactive) in test [4]. Further, the percent response of DMSO control in test [3] is 93.9% (inactive). In test [5], the GFP response, % of DMSO is 99.4% (inactive). The molecule further displayed a double positive events in test [6] of 53.8%. Also, in [6], the vesicle binding response was 114% (inactive). Further, the inhibition in test [7] was 11.9% (inactive); in test [10] it was -7.53% (inactive); in test [14] it was 9% (inactive). Further, in test [16], the superoxide response (% of plate) is 93.5% (inactive). For the same molecule, in [8], the aptamer binding inhibition is 2% (inactive). Moreover, the response in test [11] is -0.09% (inactive). Moreover, in test [12], the binding (% of control) is 81.7% (inactive). For the same molecule, in test [13], the efflux inhibition (fraction of control) was 0.22 (inactive). Moreover, the differentiation response in test [15] is -8.27% (inactive).

As usually defined, the inhibition is the relative decrease from the control value, in per cent.
